# Reference: the supplement of paper PMC8728848
# Only a selection was taken, and the strongest signals are over-represented in it overall.
# B1: Thrombomodulin (Mus musculus) (protein)
# chain: ALAKLQPTGSQCVEHECFALFQGPATFLDASQACQRLQGHLMTVRSSVAADVISLLLSQSSMDLGPWIGLQLPQGCDDPVHLGPLRGFQWVTGDNHTSYSRWARPNDQTAPLCGPLCVTVSTATEAAPGEPAWEEKPCETETQGFLCEFYFTASC
# B2: Tachylectin-2 (Tachypleus tridentatus), TAL2_TACTR (protein)
# chain: VGGESMLRGVYQDKFYQGTYPQNKNDNWLARATLIGKGGWSNFKFLFLSPGGELYGVLNDKIYKGTPPTHDNDNWMGRAKKIGNGGWNQFQFLFFDPNGYLYAVSKDKLYKASPPQSDTDNWIARATEIGSGGWSGFKFLFFHPNGYLYAVHGQQFYKALPPVSNQDNWLARATKIGQGGWDTFKFLFFSSVGTLFGVQGGKFYEDYPPSYAHDNWLARAKLIGNGGWDDFRFLFF
# Legend:
# Assay in all cases: glycan array binding signal (z-score within array); higher = stronger binding
# Conditions in all cases: glycan notation: IUPAC condensed, linker removed
# [1] = biological target: GlcNAc(a1-3)Gal(b1-4)GlcNAc
# Summary of the method: (§1)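 The binding signal is a Z-score computed within each array and averaged over linkers. Arrays of the same protein sequence at different concentrations or buffers were also averaged together. Data originate from 3228 arrays in the Consortium for Functional Glycomics database, kept only where the protein sequence was available.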
# [2] = biological target: GlcNAc(a1-4)Gal(b1-4)GlcNAc(b1-3)Gal(b1-4)[Fuc(a1-3)]GlcNAc(b1-3)Gal(b1-4)[Fuc(a1-3)]GlcNAc
# Summary of the method: as §1
# [3] = biological target: GlcNAc(b1-2)Man(a1-3)[GlcNAc(b1-4)][GlcNAc(b1-2)Man(a1-6)]Man(b1-4)GlcNAc(b1-4)[Fuc(a1-6)]GlcNAc
# Summary of the method: as §1
# [4] = biological target: GlcNAc(b1-2)[GlcNAc(b1-4)]Man(a1-3)[GlcNAc(b1-4)][GlcNAc(b1-2)Man(a1-6)]Man(b1-4)GlcNAc(b1-4)GlcNAc
# Summary of the method: as §1
# [5] = biological target: Man(a1-2)Man(a1-2)Man(a1-6)[Man(a1-3)]Man
# Summary of the method: as §1
# [6] = biological target: Man(a1-3)[Man(a1-6)]Man
# Summary of the method: as §1
# [7] = biological target: Man(a1-3)[Man(a1-6)]Man(a1-6)[Man(a1-3)]Man(b1-4)GlcNAc(b1-4)GlcNAc
# Summary of the method: as §1
# [8] = biological target: Neu5Ac(a2-3)Gal
# Summary of the method: as §1
# [9] = biological target: Neu5Ac(a2-3)Gal(b1-3)GalNAc
# Summary of the method: as §1
# [10] = biological target: Neu5Ac(a2-3)Gal(b1-3)GalNAc(b1-4)[Neu5Ac(a2-3)]Gal(b1-4)Glc
# Summary of the method: as §1
# [11] = biological target: Neu5Ac(a2-3)Gal(b1-3)GlcNAc(b1-3)GalNAc
# Summary of the method: as §1
# [12] = biological target: Neu5Ac(a2-3)Gal(b1-3)GlcNAc(b1-6)GalNAc
# Summary of the method: as §1
# [13] = biological target: Neu5Ac(a2-3)Gal(b1-4)Glc
# Summary of the method: as §1
# [14] = biological target: Neu5Ac(a2-3)Gal(b1-4)GlcNAc(b1-6)[Gal(b1-3)]GalNAc
# Summary of the method: as §1
# [15] = biological target: Neu5Ac(a2-3)Gal(b1-4)GlcNAc(b1-6)[Neu5Ac(a2-3)Gal(b1-3)]GalNAc
# Summary of the method: as §1
# [16] = biological target: Neu5Ac(a2-3)Gal(b1-4)[Fuc(a1-3)]GlcNAc(b1-3)GalNAc
# Summary of the method: as §1
# [17] = biological target: Neu5Ac(a2-6)GalNAc(b1-4)GlcNAc
# Summary of the method: as §1
# [18] = biological target: Neu5Ac(a2-8)Neu5Ac(a2-3)Gal(b1-4)GlcNAc
# Summary of the method: as §1
# [19] = biological target: Neu5Ac(b2-6)Gal(b1-4)GlcNAc
# Summary of the method: as §1
# [20] = biological target: Neu5Ac(b2-6)GalNAc
# Summary of the method: as §1
# [21] = biological target: Fuc(a1-2)Gal(b1-4)GlcNAc
# Summary of the method: as §1
# [22] = biological target: Fuc(a1-2)[Gal(a1-4)]Gal(b1-4)GlcNAc
# Summary of the method: as §1
# [23] = biological target: Fuc(a1-2)[GalNAc(a1-3)]Gal(b1-4)GlcNAc(b1-2)Man(a1-3)[Fuc(a1-2)[GalNAc(a1-3)]Gal(b1-4)GlcNAc(b1-2)Man(a1-6)]Man(b1-4)GlcNAc(b1-4)GlcNAc
# Summary of the method: as §1
# [24] = biological target: Fuc(a1-2)[GalNAc(a1-3)]Gal(b1-4)GlcNAc(b1-3)Gal(b1-4)GlcNAc
# Summary of the method: as §1
# [25] = biological target: Fuc(a1-2)[GalNAc(a1-3)]Gal(b1-4)GlcNAc(b1-3)Gal(b1-4)GlcNAc(b1-3)Gal(b1-4)GlcNAc
# Summary of the method: as §1
# [26] = biological target: Fuc(a1-2)[GalNAc(a1-4)]Gal(b1-4)GlcNAc
# Summary of the method: as §1
# [27] = biological target: Gal(a1-4)Gal(b1-4)GlcNAc(b1-3)Gal(b1-4)Glc
# Summary of the method: as §1
# [28] = biological target: Gal(a1-4)GlcNAc
# Summary of the method: as §1
# [29] = biological target: Gal(b1-3)GlcNAc(b1-3)Gal(b1-4)Glc
# Summary of the method: as §1
# [30] = biological target: Gal(b1-3)GlcNAc(b1-3)Gal(b1-4)GlcNAc
# Summary of the method: as §1
# [31] = biological target: Gal(b1-4)GlcNAc(b1-2)Man(a1-3)[GlcNAc(b1-2)Man(a1-6)]Man(b1-4)GlcNAc(b1-4)GlcNAc
# Summary of the method: as §1
# [32] = biological target: Gal(b1-4)GlcNAc(b1-2)[Gal(b1-4)GlcNAc(b1-4)]Man(a1-3)[Gal(b1-4)GlcNAc(b1-2)[Gal(b1-4)GlcNAc(b1-6)]Man(a1-6)]Man(b1-4)GlcNAc(b1-4)GlcNAc
# Summary of the method: as §1
# [33] = biological target: Gal(b1-4)GlcNAc(b1-3)Gal(b1-4)GlcNAc
# Summary of the method: as §1
# [34] = biological target: Gal(b1-4)GlcNAc(b1-3)[Gal(b1-4)GlcNAc(b1-6)]Gal(b1-4)GlcNAc
# Summary of the method: as §1
# [35] = biological target: Gal3S(b1-4)[Fuc(a1-3)]Glc
# Summary of the method: as §1
# [36] = biological target: Gal6S(b1-4)Glc
# Summary of the method: as §1
# [37] = biological target: GalNAc(a1-3)GalNAc
# Summary of the method: as §1
# [38] = biological target: GlcNAc(a1-4)Gal(b1-4)GlcNAc(b1-3)Gal(b1-4)GlcNAc(b1-3)Gal(b1-4)GlcNAc
# Summary of the method: as §1
# [39] = biological target: GlcNAc(a1-6)Gal(b1-4)GlcNAc
# Summary of the method: as §1
# [40] = biological target: GlcNAc(b1-3)Man
# Summary of the method: as §1
# [41] = biological target: GlcNAc(b1-3)[GlcNAc(b1-4)][GlcNAc(b1-6)]GlcNAc
# Summary of the method: as §1
# [42] = biological target: GlcNAc(b1-4)Gal(b1-4)GlcNAc
# Summary of the method: as §1
# [43] = biological target: GlcNAc(b1-4)GlcNAc(b1-4)GlcNAc(b1-4)GlcNAc(b1-4)GlcNAc
# Summary of the method: as §1
# [44] = biological target: GlcNAc(b1-6)GalNAc
# Summary of the method: as §1
# [45] = biological target: Kdn(a2-3)Gal(b1-3)GalNAc
# Summary of the method: as §1
# [46] = biological target: Man(a1-2)Man(a1-3)[Man(a1-6)]Man(a1-6)[Man(a1-2)Man(a1-3)]Man(b1-4)GlcNAc(b1-4)GlcNAc
# Summary of the method: as §1
# [47] = biological target: Man(a1-3)[Man(a1-6)]Man(a1-6)[Man(a1-3)]Man
# Summary of the method: as §1
# [48] = biological target: Neu5Ac(a2-3)Gal(b1-4)GlcNAc
# Summary of the method: as §1
# [49] = biological target: Neu5Ac(a2-3)Gal(b1-4)GlcNAc(b1-3)Gal(b1-3)GlcNAc
# Summary of the method: as §1
binder,measurement,setting,value
B1,glycan array binding signal (z-score),[1],-0.129
same,glycan array binding signal (z-score),[2],0.047
same,glycan array binding signal (z-score),[3],-0.052
same,glycan array binding signal (z-score),[4],1.03
same,glycan array binding signal (z-score),[5],-0.278
same,glycan array binding signal (z-score),[6],0.154
same,glycan array binding signal (z-score),[7],-0.262
same,glycan array binding signal (z-score),[8],-0.273
same,glycan array binding signal (z-score),[9],1.07
same,glycan array binding signal (z-score),[10],-0.4
same,glycan array binding signal (z-score),[11],-0.354
same,glycan array binding signal (z-score),[12],0.614
same,glycan array binding signal (z-score),[13],2.91
same,glycan array binding signal (z-score),[14],-0.321
same,glycan array binding signal (z-score),[15],-0.43
same,glycan array binding signal (z-score),[16],0.695
same,glycan array binding signal (z-score),[17],-0.193
same,glycan array binding signal (z-score),[18],-0.54
same,glycan array binding signal (z-score),[19],-0.139
same,glycan array binding signal (z-score),[20],-0.216
B2,glycan array binding signal (z-score),[21],-0.309
same,glycan array binding signal (z-score),[22],-0.436
same,glycan array binding signal (z-score),[23],4.37
same,glycan array binding signal (z-score),[24],4.29
same,glycan array binding signal (z-score),[25],4.11
same,glycan array binding signal (z-score),[26],3.88
same,glycan array binding signal (z-score),[27],-0.296
same,glycan array binding signal (z-score),[28],0.001
same,glycan array binding signal (z-score),[29],-0.315
same,glycan array binding signal (z-score),[30],-0.357
same,glycan array binding signal (z-score),[31],-0.295
same,glycan array binding signal (z-score),[32],-0.294
same,glycan array binding signal (z-score),[33],-0.367
same,glycan array binding signal (z-score),[34],-0.43
same,glycan array binding signal (z-score),[35],-0.39
same,glycan array binding signal (z-score),[36],-0.268
same,glycan array binding signal (z-score),[37],4.41
same,glycan array binding signal (z-score),[38],3.96
same,glycan array binding signal (z-score),[39],4.99
same,glycan array binding signal (z-score),[40],-0.096
same,glycan array binding signal (z-score),[41],-0.413
same,glycan array binding signal (z-score),[42],1.17
same,glycan array binding signal (z-score),[43],0.004
same,glycan array binding signal (z-score),[44],1.42
same,glycan array binding signal (z-score),[45],-0.296
same,glycan array binding signal (z-score),[5],-0.33
same,glycan array binding signal (z-score),[46],-0.173
same,glycan array binding signal (z-score),[47],-0.344
same,glycan array binding signal (z-score),[48],-0.374
same,glycan array binding signal (z-score),[49],-0.256
